# Measurements: the supplement of paper PMC5407854, “Inhibitor of ppGalNAc-T3-mediated O-glycosylation blocks cancer cell invasiveness and lowers FGF23 levels” (eLife, 2017)
# In all, about 1,700 compounds were measured (“T3 sensor activation Q score (MG/GFP ratio z-score vs DMSO controls)”: median about 0.25, highest 2% from about 1.9 on). The full list was thinned out, with the highest values kept by preference.
# System: ppGalNAc-T3 sensor
# Experiment: T3 sensor activation Q score (MG/GFP ratio z-score vs DMSO controls) (SD units); higher = more sensor activation (inhibition of ppGalNAc-T3 glycosylation)
# Details: HEK293 sensor cells; 10 µM; 6 h
# Protocol: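 Cells were treated with compound at 10 uM for 6 h, then MG/GFP ratio was read by flow cytometry (10,000 cells per well, duplicate wells). Q = (R - R_neg)/SD_neg relative to DMSO vehicle controls; the signal rises when the glycosyltransferase is inhibited.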
row,Structure (SMILES),T3 sensor activation Q score
1,CCOC(=O)Nc1c(Cl)n(C)c(=O)n(C)c1=O,1.75
2,O=c1[nH]cnc2c1ncn2Cc1ccc([N+](=O)[O-])cc1,0.15
3,c1ccc2[nH]c(-c3ccncc3)nc2c1,0.2
4,Cc1cc(NC(=O)NC(=O)c2ccccc2NC(=O)C(C)N)ccc1Oc1ncc(Br)cn1 (stereo not given),4.35
5,C(=N\n1cnnc1)/c1ccc2c(c1)CCC2,0.05
6,CCOC(=O)c1cc[nH]c1CC(=O)NC,0.6
7,CC1(c2ccccc2)O[C@@H]2C[C@H]3[C@@H]4CCC5=CC(=O)C=C[C@]5(C)[C@@]4(F)[C@@H](O)C[C@]3(C)[C@]2(C(=O)CO)O1 (stereo not given in full),3.35
8,Cc1ccc2c(c1)c1ccc3c(c1n2C)C(=O)C=CC3=O,-1.5
9,CCOC(=O)c1cc2c(OC)c(OC)ccc2c2[nH]cc(C#N)c(=O)c12,0.7
10,Nc1ccc(C(=O)Nc2cccc(N)c2)cc1,-1.35
11,COC(=O)CC1OCC=C2CN3CCC45C6=CC(=O)C(=O)C([N+](=O)[O-])=C6NC4C1C2CC35 (stereo not given),-0.2
12,O=C(O)C1OCC2(CO1)COC(C(=O)O)OC2 (stereo not given),0.6
13,CC(C)=CCC/C(C)=C\C(N)=O,0.2
14,COC(=O)c1cc2c(n1S(=O)(=O)c1ccc(C)cc1)C(=O)C(=O)c1[nH]cc(C(=O)OCc3ccccc3)c1-2,0.25
15,CCc1ccc(CCN2C(=O)c3ccccc3C2=O)nc1,0.1
16,OCc1ncccc1O,-0.75
17,O=C(c1ccc(OCCN2CCCCC2)cc1)c1c(-c2ccc(O)cc2)sc2cc(O)ccc12,2.7
18,Cc1ccc(CC#N)c(-c2c(CC#N)ccc(C)c2C)c1C,-0.85
19,Oc1ccccc1Nc1ccccn1,1.75
20,O=C1OCC/C1=C\NCCCCCCCCN/C=C1\CCOC1=O,1.2
21,Cc1nnc2nc(N)[nH]n2c1=O,-1.2
22,CCOC(=O)Nc1cc2c(c(N)n1)N=C(c1ccccc1)CN2,4
23,CNNCc1ccc(C(=O)NC(C)C)cc1,1.85
24,O=C1CSC(c2cccs2)N1c1nncs1 (stereo not given),0.05
25,CN1C(=C=Cc2cc(I)c(O)c(I)c2)C(C)(C)c2ccccc21,1.9

row,Structure (SMILES),T3 sensor activation Q score
1,O=C(O)c1cccc2c1C(=O)c1cccc3snc-2c13,-0.15
2,O=c1cc(-c2cccnc2)oc2c1ccc1ccccc12,1.25
3,C=CCNC(=S)Nc1c(N)n(C)c(=O)n(C)c1=O,0.75
4,CC(=O)CC(=O)Nc1ccc2ccccc2c1,1.25
5,C=CCN=C(NC#N)SC,0.05
6,C#CCOCC1CN(c2ccccc2)C(=O)O1 (stereo not given),1.9
7,COC1C(=O)CCC2(CO2)C1(O)C1(C)OC1CC=C(C)C (stereo not given),-1.6
8,COc1ccc(NC(=O)CC(C)=O)c(OC)c1,-0.1
9,Oc1ccc(Nc2ccnc3cc(Cl)ccc23)cc1,1.1
10,OC(COc1ccc(Cl)cc1)CN1CCN(c2cccc(Cl)c2)CC1 (stereo not given),-0.65
11,COc1cccc(/C=C2\CCc3ccccc3C2=O)c1,-0.1
12,Cc1ccc(-n2nnnc2-c2cccnc2)cc1,-0.15
13,c1ccc(N=NN2CCOCC2)cc1,-0.75
14,O=S1(=O)CSCS(=O)(=O)C1,-0.85
15,Nc1c(Cl)ncnc1NCCO,0.55
16,Clc1nnc2c3ccccc3ccn12,0.05
17,C=CCNC(=S)N1CCN(c2ccccc2Cl)CC1,-0.25
18,CCOC(=O)/C=C/c1ccc(C(=O)OCC)[nH]1,-1.5
19,CCCN(CCC)CC(=O)N1CC(=O)Nc2ccccc21,0.55
20,CC(C)c1ncc(CO)n1Cc1c(Cl)cccc1Cl,1.85
21,OCC1(CO)CC2(C1)CC(CO)(CO)C2,-1.15
22,CCCNC(=O)c1ccccc1C(=O)NC1(C(=O)NCCC)CCCC1,-0.35
23,Nc1ccc(NC(=O)c2ccc(C(=O)Nc3ccc(N)cc3)cc2)cc1,1.05
24,O=C1c2ccccc2NC(c2cc(Cl)cc(Cl)c2O)N1CCc1ccccn1 (stereo not given),0.55
25,OCCCCc1nccc2c1[nH]c1ccccc12,1

row,Structure (SMILES),T3 sensor activation Q score
1,Cc1ccncc1C(N)=O,1.9
2,CN(C)c1ccc(N=Nc2ccccn2)cc1,-0.95
3,OC[C@H]1O[C@@H](n2cnc3c2NC=NC[C@H]3O)C[C@@H]1O,1.3
4,COC(=O)c1c[n+]([O-])ccc1OC,-0.5
5,c1ccc2c(c1)[nH]c1c3ccccc3sc21,-0.95
6,COC(=O)C1(F)C(=O)NC(=O)NC1OC (stereo not given),0.6
7,Nc1c(Cl)cc(S(N)(=O)=O)cc1S(N)(=O)=O,1.1
8,CCOC(=O)/C=C/c1nc(C(=O)OCC)c(C)c(=O)[nH]1,1.9
9,CCOC(=O)c1c(O)cc(C)[nH]c1=O,-0.85
10,Cc1cc2nc(CS)[nH]c2cc1C,-1.1
11,CS/C(=N\S(=O)(=O)c1ccccc1)NNC(=O)c1c(-c2c(Cl)cccc2Cl)noc1C,0.65
12,CN(CCC#N)c1ccc(/C=C(\C#N)c2cccc(C(F)(F)F)c2)cc1,-0.05
13,Clc1ncnc2[nH]ccc12,-0.05
14,N#CC1C=Cc2c(ccc3ccccc23)N1C(=O)c1ccccc1 (stereo not given),2.65
15,Cc1ccn2c(C(C)O)nnc2c1 (stereo not given),0.05
16,O=C(C(=O)c1cccnc1)c1cccnc1,1.75
17,CN=C1C=C/C(=N/N=c2/ccn(O)cc2C)C=C1C,0.15
18,Cc1c(NC(=O)Nc2c(Cl)cccc2Cl)c(=O)n(-c2ccccc2)n1C,0.1
19,CC(C)CC(NC(=O)OCc1ccccc1)C(=O)NC(Cc1c[nH]c2ccccc12)C(=O)O (stereo not given),-0.85
20,C1CCc2nc3c(nc2C1)CCCC3,-0.2
21,Cc1ccc(N=Nc2c(O)c3ccccc3[nH]c2=O)c(S(=O)(=O)N(C)C)c1,0.95
22,COc1c(C=O)c2c(c(OC)c1OC)-c1ccc(OC)c(=O)cc1C(NC(C)=O)CC2 (stereo not given),4.1
23,O=c1[nH]c(SCc2ccccc2[N+](=O)[O-])nc2nc[nH]c12,0.3
24,CNC(=O)c1ccccc1Sc1ccc2c(/C=C/c3ccccn3)n[nH]c2c1,0.7
25,CC(=O)[C@H]1CC[C@H]2[C@@H]3CCC4=CC(=O)CC[C@]4(C)[C@@]3(F)[C@@H](O)C[C@]12C,0.55

row,Structure (SMILES),T3 sensor activation Q score
1,CC(=O)CC[N+](C)(C)C,0.75
2,CCOC(=O)c1cc(-c2ccccc2)nc2ccc(C)cc12,0.8
3,O=C(Nc1ccc(O)c(C(=O)O)c1)Oc1ccccc1,0.9
4,Clc1cc2c(nn1)Nc1ccccc1S2,0.2
5,CC(C)(C)c1ccc(C(=O)N2CCOC23CCCCC3)cc1,1.85
6,O=C(O)CCC(=O)c1ccc2ccc3cccc4ccc1c2c34,1.75
7,CCOC(=O)C1(C#N)C(=O)CSC1=Nc1ccccc1Cl (stereo not given),-1.05
8,COc1cc2ncnc(Nc3ccc(F)c(Cl)c3)c2cc1OCCCN1CCOCC1,1.2
9,O=C(Nc1cccc2ccccc12)c1ccccc1,-0.45
10,O=C(O)C(=O)Nc1ncn[nH]1,-1.75
11,NC(=O)Nc1ccc(Nc2ccccc2)cc1,0.7
12,NC1=C(O)C(=O)C(c2ccccc2)O1 (stereo not given),0.05
13,C[C@@H]1C[C@H]2OC(=O)[C@@]3(C)CCC[C@@](C)([C@@H]23)[C@@]1(O)CCc1ccoc1,0.2
14,O=C(c1ccccc1)C1C(c2ccccc2)C1[N+](=O)[O-] (stereo not given),1.7
15,O=C1N=NC2=C1c1c3ccccc3c(O)n1CC2,1.7
16,COc1cc2c(Nc3ccc(Br)cc3F)ncnc2cc1OCC1CCN(C)CC1,2.1
17,Cc1ccc(NC(=O)Nc2cccnc2)cc1NC(=O)Nc1cccnc1,0.95
18,NC(=O)c1cc2c3ccccc3ccn2c1-c1ccccc1,2.95
19,Cn1cnc2ncnn2c1=S,-1.2
20,Oc1c(N=Nc2nn[nH]n2)ccc2ccccc12,1.25
21,O=C(C(Cl)Cl)N1CC2CCC(CC2)C1,1.4
22,NC(=O)c1cc(C(N)=O)nc(Cl)n1,-0.8
23,NC(N)=Nc1ccc(N=C(N)N)cc1,0.3
24,Nc1cc(=O)[nH]c2ncnn12,-0.15
25,O=S(=O)(c1ccc2c(c1)CCCN2)N1CCC[C@H]2CCCC[C@@H]21,0.2

row,Structure (SMILES),T3 sensor activation Q score
1,CSc1cccc(NC(=O)Nc2ccccc2C(N)=O)c1,0.9
2,Cn1c(N)c(C(=O)/C=C/c2ccccc2)c(=O)[nH]c1=O,1.7
3,CCOC(=O)N1CCN(Cc2c(O)ccc3ccccc23)CC1,-0.95
4,Cn1c(CO)cnc1-c1ccccc1,0.3
5,O=c1cc(-c2ccc(Cl)cc2)[nH]c2ccccc12,0
6,Cc1cc(C)c(C#N)c(Sc2nc(C)c([N+](=O)[O-])c(C)c2C#N)n1,-0.15
7,O=C(Nc1ccc(Nc2ccncc2)cc1)c1ccc(Nc2ccnc3ccc([N+](=O)[O-])cc23)cc1[N+](=O)[O-],-1.4
8,Nc1ccc(C(=O)Nc2ccc(NC(=O)c3ccco3)c(O)c2)cc1,1.85
9,COc1cc(Cl)c(CC(=O)c2c[nH]c3ccccc23)cc1OC,1.05
10,Cc1cc(=O)c2c(=O)[nH][nH]c2[nH]1,-1.35
11,NS(=O)(=O)c1ccc(NC(=S)NC(=O)c2ccco2)cc1,1
12,O=[N+]([O-])c1cccc(-c2nc3ccccc3s/c2=N/O)c1,1.3
13,CCCc1nc2c([nH]1)c(=O)n(C)c(=O)n2C,-0.95
14,Cc1cccc(C)c1NC(=O)Nc1ccc(S(N)(=O)=O)cc1,1.6
15,CC(C)(C)n1nc(C2CC2)cc1NC(=O)Nc1ccccc1,0.25
16,CC(C)NC(=O)c1ccc(C(C)C)cc1,-0.3
17,O=c1cc(-c2ccccc2)nc2cc(-c3ccco3)[nH]n12,0.35
18,Cc1ccc(NC(=O)Nc2ccccc2C(N)=O)cc1,-0.95
19,Cn1nc(SCc2ccccc2)c(=O)n(C(c2ccccc2)c2ccccc2)c1=O,-0.65
20,O=C(COc1ccc([N+](=O)[O-])cc1Cl)N1CCOCC1,1.85
21,Cc1cnc2cc(Cl)ccc2c1SCC(=O)O,0.5
22,N[C@H](C(=O)O)[C@H]1ON=C(Cl)[C@H]1O,-0.15
23,CCOC(=O)Cc1csc2nc(-c3ccccc3)nn12,0.25
24,CC(=O)NS(=O)(=O)c1ccc2sc(C)nc2c1,0.15
25,Cc1ccn(C)c(=N)c1,2
